USP30 inh: inhibitors of human USP30 deubiquitinase. inhibition, % at 25 µM. purified USP30, Ub-rhodamine cleavage fluorescence. 5.3% of 47,000 active. AID 1645860
USP17 inh: blocks human USP17 ubiquitin-rhodamine cleavage | A8MUK1 | 6.5% of 47,000 active | inhibition, % at 50 µM | purified USP17, Ub-rhodamine cleavage fluorescence, 3 h
Target sequence (A8MUK1 whole entry, looked up): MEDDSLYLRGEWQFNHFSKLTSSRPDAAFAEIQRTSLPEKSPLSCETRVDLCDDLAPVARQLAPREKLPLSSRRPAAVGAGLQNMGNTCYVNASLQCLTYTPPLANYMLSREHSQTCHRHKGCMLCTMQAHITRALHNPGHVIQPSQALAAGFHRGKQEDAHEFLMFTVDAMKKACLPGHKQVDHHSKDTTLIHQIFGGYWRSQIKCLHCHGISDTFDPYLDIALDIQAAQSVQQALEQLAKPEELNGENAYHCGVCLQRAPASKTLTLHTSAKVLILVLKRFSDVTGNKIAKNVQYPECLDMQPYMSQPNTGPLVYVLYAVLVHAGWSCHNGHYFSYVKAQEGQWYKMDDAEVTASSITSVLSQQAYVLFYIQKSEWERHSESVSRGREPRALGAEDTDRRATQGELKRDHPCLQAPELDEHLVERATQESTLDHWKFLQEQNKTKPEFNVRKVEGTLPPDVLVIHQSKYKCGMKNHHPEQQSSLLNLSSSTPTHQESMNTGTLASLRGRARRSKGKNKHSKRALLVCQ
USP28 inh: human USP28 deubiquitinase inhibition; Q96RU2; purified USP28, Ub-rhodamine cleavage fluorescence, 30 min; inhibition, % at 25 µM; 3% of 47,000 active; AID 1645857
An asterisk follows results filed as active; i = inactive; . = no result shown. The list is not random: actives were taken first. Their share in the collection is about 11%. No stated cut-off is given here; in the data, active means inhibition above about 30%; inactive means the rest.

SMILES	USP30 inh	USP17 inh	USP28 inh
Cn1c(NCc2ccc3c(c2)OCO3)nc(=O)n(-c2ccccc2)c1=O	16.0	9.3	11.6
COc1ccc(CN2CCC(O)(Cn3ccc4nc(Cl)ccc43)CC2)cc1OC	13.7	11.7	6.2
Cc1noc(C)c1CC(=O)N1CCC(Nc2cccnc2)C1 (stereo not drawn)	-86.6	-17.3	-25.4
COC(=O)c1cc(Br)c(NC(=O)c2ccco2)cc1OC	19.7	39.5*	16.8
CN(C)c1ncccc1CN1CCOC(c2c(C(N)=O)sc3ccccc23)C1 (stereo not drawn)	8.3	2.0	-2.4
COc1ccc(NC(=O)c2nc3ccccc3nc2N2CCN(C)CC2)cc1Cl	-22.7	-13.6	-11.0
COc1ccc(C(=O)NCCc2c[nH]c3ccccc23)cc1[N+](=O)[O-]	3.5	-11.1	39.5*
CCc1ccc(OC(C)C(=O)Nc2ccc3nsnc3c2)cc1 (stereo not drawn)	6.4	25.5	21.1
Cc1cc(C)n(-c2ccc(C(=O)Nc3nc4c(s3)CN(C)CC4)cc2)n1	-295.2	8.3	-12.1
CCN1CC[C@@]2(C(=O)Nc3ccccc3)CCN(S(=O)(=O)Cc3ccccc3)CC[C@@H]12	4.9	-2.4	5.6
O=C(c1ccc(F)cc1)N1CCN(c2ncnc3c2nnn3Cc2ccccc2)CC1	.	7.9	.
CS(=O)(=O)N1CCc2cc(C(=O)Nc3ccc(Cc4ccncc4)cc3)ccc21	6.3	-8.9	75.2*
COc1ccccc1CC(NC(C)=O)C(=O)NC1CCN(C(=O)C2CC2)CC1 (stereo not drawn)	19.2	8.4	5.9
O=C(COc1ccccc1Cl)Nc1ccc(F)cc1F	15.3	6.4	2.2
CC(=O)Nc1cccc(C(=O)Nc2ccc(Cn3cncn3)cc2)c1	-51.1	0.2	-3.6
O=C(Nc1cccc(Cl)c1)c1ncn2c1CNS(=O)(=O)c1ccccc1-2	36.0*	33.4*	66.2*
Cc1ccc(CNC(=O)CCc2c(C)nn(-c3cc(N4CCCC4)ncn3)c2C)cc1	-26.0	-10.8	-9.5
C[C@]12C[C@@H](c3ccccc3)C[C@](CO)(CC[C@@H](NC(=O)c3ccccc3)[C@@H]1O)O2	0.1	-1.1	-8.0
COc1ccc(C)cc1NC(=O)c1ccc(-n2nnnc2SC)cc1	51.8*	73.2*	28.0
COc1cccc(C(=O)Nc2ccccc2-c2nc3ccc(C)cc3[nH]2)c1	3.7	9.1	5.4
Cc1cc(O)cc2cc3c(c(O)c12)C(=O)CCC3O (stereo not drawn)	-89.1	50.8*	-3.5
COc1ncc(C(=O)N2CCc3ccccc3C2)cn1	0.5	5.6	4.8
c1cc2c(cc1Nc1nc(CN3CCOCC3)nc3sc4c(c13)CCCC4)OCO2	-5.7	0.2	-20.8
O=C(Nc1cc(S(=O)(=O)N2CCOCC2)ccc1N1CCCC1)c1cc(=O)[nH]c2ccccc12	-78.8	-11.3	-14.4
O=C(Nc1cnc(N2CCCC2)nc1)c1c(F)cccc1Cl	-1.3	-1.9	3.2
SMILES	USP30 inh	USP17 inh	USP28 inh
O=c1cc(C2CCCN(Cc3c(F)cccc3F)C2)nc(-c2ccncc2)[nH]1 (stereo not drawn)	15.7	11.7	-0.3
CC(C)c1cc(NCc2cccnc2)n2nc(-c3cccnc3)nc2n1	.	-0.1	.
COc1ccc(OC)c(NC(=O)CS(=O)(=O)c2cn(CC(=O)N3CCC(C)CC3)c3ccccc23)c1	9.3	51.0*	18.7
O=C(Cn1c(=O)n(Cc2ccc3c(c2)OCO3)c(=O)c2ccccc21)c1ccccc1	36.2*	22.7	12.4
Cc1ccc(-n2nc(C(=O)NCc3ccccc3)c3ncn(C)c(=O)c32)cc1	29.7	-0.3	8.0
CC(C)CCNC(=O)c1cccc(-c2cnc(NC3CCCCC3)nc2)c1	32.0*	15.2	17.0
O=C1Nc2ccc(S(=O)(=O)NCCCO)c3cccc1c23	8.4	0.4	14.3
COc1c(C(O)CC(C)C)ccc(Oc2c(O)cc(C)cc2C=O)c1C(=O)O (stereo not drawn)	10.1	44.2*	23.9
CC1=C(c2ccc(F)cc2)S(=O)(=O)N=C1N1CCCN(C(=O)C2CCCC2)CC1	-8.9	-5.2	-5.0
Cc1ccc2cc3c(NC(=O)CCC(=O)O)nn(CC(C)C)c3nc2c1	-15.1	4.7	-2.4
COC(=O)c1ccc(C2CC(=O)Nc3c2sc(C(=O)O)c3-c2ccc(OC)cc2)cc1 (stereo not drawn)	33.5*	11.2	12.5
COC1=C(C)C(C)(O)c2[nH]c3ccccc3c2C1=O (stereo not drawn)	-3.6	41.6*	6.0
Cc1ccc(CNC(=O)c2nn(C)c3c2CCc2sccc2-3)cc1	33.0*	.	35.9*
COc1cc(C(=O)NCc2ccc(-c3nc4cnccc4o3)cc2)cc(OC)c1OC	2.2	11.4	6.3
Cc1cc(C)c2cc(CN(C(=O)Nc3cccc(Cl)c3)C3CCCC3)c(=O)[nH]c2c1	17.3	2.6	6.8
CCOc1ccc(Nc2nc3ccccc3nc2Nc2cc(C)nn2-c2ccc([N+](=O)[O-])cc2)cc1	11.5	41.9*	7.7
CCc1nc2cc(NC(=O)c3cccc(N4CCCC4=O)c3)ccc2n1C	-50.5	-8.4	61.8*
CCOc1ccc(N2CC(CNS(=O)(=O)c3cccc(F)c3)CC2=O)cc1 (stereo not drawn)	0.4	-7.9	-1.8
Cc1cccc(CNS(=O)(=O)c2ccc3c(c2)NC(=O)CCS3)c1	-1.0	-0.1	-0.9
CC(C)C(=O)N1c2ncnn2C(c2ccccc2)CC1c1ccccc1 (stereo not drawn)	15.2	0.6	-0.3
Cc1cc(C(=O)COc2ncnc3ccccc23)c(C)n1CC1COc2ccccc2O1 (stereo not drawn)	-36.0	-4.0	-3.8
Cc1ccc(NC(=O)c2cn(CC(O)c3ccc4c(c3)OCO4)nn2)cc1 (stereo not drawn)	47.2*	45.7*	18.6
COc1ccc(NC(=O)CSc2ccc(F)cc2)cc1	33.6*	28.1	29.2
COc1ccc(-c2cc(C(=O)NC3CCCc4ccccc43)[nH]n2)cc1 (stereo not drawn)	24.6	.	27.7
CCc1ccc(-n2c(C)cc(/C=C3\C(=N)N4N=CSC4=NC3=O)c2C)cc1	-432.5	46.0*	-135.5
SMILES	USP30 inh	USP17 inh	USP28 inh
Cc1ccc(S(=O)(=O)N[C@@H](Cc2ccccc2)C(=O)N2CCC(C(=O)NCC(=O)O)CC2)cc1	-4.8	-0.9	-6.5
Cc1nc(-c2cccnc2SCC(=O)N2CCN(c3ccccc3C)CC2)no1	-72.7	-37.9	-31.8
Cc1cc(C)c2c(n1)SCC(=O)N2CC(=O)Nc1ccccc1F	-13.8	.	-8.7
Cc1ccc(C2CC(c3ccccc3)N(C(=O)C(C)C)c3ncnn32)cc1 (stereo not drawn)	39.8*	13.4	12.8
COc1ccc(NS(=O)(=O)c2ccc(OC)c(NC(=O)c3ccc(OC)cc3)c2)cc1	14.9	4.6	5.0
CCCCCCCC[C@@H](C)[C@@H]1OC(=O)[C@H](CO)NC(=O)[C@H](C(=O)c2c[nH]c3ccccc23)NC(=O)[C@@H](CCC(=O)O)NC(=O)[C@H]1C	26.6	21.7	15.5
CCN(CC)S(=O)(=O)c1cccc(NC(=O)c2ccc(OC(F)(F)F)cc2)c1	17.7	13.4	30.2*
CCn1c(=O)n(CC(=O)c2ccc(F)cc2)c2c(C(N)=O)nc(-c3ccc(C)o3)nc21	-80.3	34.2*	-1.6
COc1ccccc1-c1ccc(SCC(=O)Nc2ccc3c(c2)OCCO3)nn1	39.6*	26.8	79.7*
CC1[C@@H]2[C@@H](COc3cccnc3)C[C@H](CN1C(=O)c1ccc3c(c1)OCO3)N2C (stereo partly drawn)	-6.4	0.7	-9.6
c1ccc(CC2CCN(Cc3cccc4ccccc34)CC2)cc1	6.6	6.0	7.5
Cc1cccnc1NC(=O)c1noc2c1CCc1sccc1-2	14.1	0.4	8.4
CC(=O)N[C@@]12CCN(Cc3ccc(-c4ccccc4)cc3)C[C@@H]1CN(C(C)=O)C2	11.8	3.3	5.2

Compound activity: PubChem BioAssay, Buhrlage Lab, Dana-Farber Cancer Institute and Novartis Institutes for BioMedical Research (Cambridge, Mass)
